Experimental findings from PubChem BioAssay AID1259249 (Broad Institute, 2017) are described below.

The structures appear in SMILES notation. Where “and” joins values, the source holds several entries; their conditions need not be identical. Equal entries are not always repeated. The whole screen tested about 86,000 compounds, of which about 220 (0.26%) were called active. This is one part of a sample in which actives are shown more often than they occur.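 The calls were made as follows: active = mean growth activity at or below -80% and every replicate also at or below -80%; inconclusive = mean at or below -80% but some replicate above -80%; inactive = mean growth activity above -80%.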

This test can be described thus: blockers of Clostridium difficile growth – HTS, primary screen (AID 1259249).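 Also: 0% = DMSO wells and -100% = levofloxacin 16 µg/mL wells.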 The note with it: Clostridium difficile clinical isolate growth, OD600, 24 h; stronger effect = lower value; screened at 16 µg/mL (by protocol).
As to `COc1ccc(S(=O)(=O)N2CC[C@@H]3[C@H](CO)Nc4ccc(C#Cc5cccc(OC)c5)cc4[C@@H]32)cc1`, the growth activity, negative = inhibition is 47.9% (inactive).

On to `C[C@H](CO)N1C[C@H](C)[C@@H](CN(C)C(=O)C2CCC2)Oc2cc(C3=CCCCC3)ccc2S1(=O)=O`, for which the growth activity, negative = inhibition was -7.06% (inactive).

`COc1ccccc1CN1CC[C@@H]2[C@@H](CO)Nc3ccc(C#Cc4ccccc4)cc3[C@@H]21`: the growth activity, negative = inhibition was -94.5% (active).

For the compound `C[C@@H]1CN([C@@H](C)CO)S(=O)(=O)c2ccc(/C=C/c3ccccc3)cc2O[C@H]1CN(C)C(=O)Nc1cc(F)ccc1F`, the growth activity, negative = inhibition was 4.39% (inactive).

In the case of `CC(=O)N(C)C[C@H]1[C@H](c2ccc(C3=CCCCC3)cc2)[C@H](CO)N1CC1CC1`, the growth activity, negative = inhibition is 33.9% (inactive).

For `COc1ccccc1S(=O)(=O)N1C[C@@H]2N[C@H](C1)C2c1ccc(-c2cccc(C)c2)cc1` (stereo partly drawn), the growth activity, negative = inhibition is 66.4% (inactive) and 49% (inactive).

On to `O=C(CC1CC1)N1[C@@H](CO)[C@@H](c2ccccc2)C12CN(S(=O)(=O)c1ccccc1)C2`, for which the growth activity, negative = inhibition was 1.02% (inactive).

`O=C(C[C@@H]1CC[C@H](NS(=O)(=O)c2ccc(F)cc2)[C@@H](CO)O1)NCc1ccccc1F`: the growth activity, negative = inhibition was -8.59% (inactive).

As to `CO[C@H]1CN(C)C(=O)c2ccc(NC(=O)c3cnccn3)cc2OC[C@H](C)N(C)C[C@@H]1C`, the growth activity, negative = inhibition is 4.99% (inactive).

Consider `CC(C)C(=O)Nc1ccc2c(c1)C(=O)N(C)[C@@H]1CC[C@@H](CC(=O)NCCc3ccccc3)O[C@H]1CO2`, for which the growth activity, negative = inhibition is -2.19% (inactive).

As to `C[C@@H]1CCCCO[C@H](CN(C)CC2CCCCC2)[C@H](C)CN([C@H](C)CO)C(=O)c2cc(NS(=O)(=O)c3ccc(F)cc3)ccc2O1`, the growth activity, negative = inhibition was 11.3% (inactive).

Take `COc1ccc2c3c([nH]c2c1)[C@@H](CO)N(C(C)=O)CC31CN(C(=O)Nc2ccc(F)cc2)C1`: the growth activity, negative = inhibition was 1.62% (inactive).

Turning to `COc1cccc(NC(=O)N[C@H]2C=C[C@H](CC(=O)NCc3ccccn3)O[C@@H]2CO)c1`, the growth activity, negative = inhibition was 6.26% (inactive).

Turning to `COc1cccc(NC(=O)N(C)C[C@H]2Oc3cc(/C=C/c4ccccc4)ccc3S(=O)(=O)N([C@H](C)CO)C[C@@H]2C)c1`, the growth activity, negative = inhibition is 5.84% (inactive).

As for `COC(=O)C[C@H]1C[C@H]2c3cc(NC(=O)Nc4ccccc4F)ccc3O[C@H]2[C@H](CO)O1`, the growth activity, negative = inhibition was 2.15% (inactive).

`COc1ccc2c3c(n(C)c2c1)[C@H](CO)N(S(=O)(=O)c1ccc(C)cc1)CC31CCN(C(=O)c2ccccn2)CC1`: the growth activity, negative = inhibition is 3.65% (inactive).

As for `CC(C)NC(=O)N(C)C[C@H]1Oc2ncc(-c3cccc(C#N)c3)cc2C(=O)N([C@@H](C)CO)C[C@H]1C`, the growth activity, negative = inhibition was 5.25% (inactive).

For `C[C@@H]1CN([C@H](C)CO)S(=O)(=O)c2ccc(C3=CCCC3)cc2O[C@H]1CN(C)C(=O)CC1CC1`, the growth activity, negative = inhibition was 3.03% (inactive).

Consider `C/C=C/c1ccc([C@H]2[C@H](CO)N(C(=O)CN(C)C)C23CN(C(=O)C2CC2)C3)cc1`, for which the growth activity, negative = inhibition is -0.638% (inactive).

With `CO[C@@H]1CN(C)C(=O)c2ccc(NC(=O)C3CC3)cc2OC[C@H](C)N(C(C)=O)C[C@H]1C`, the growth activity, negative = inhibition is 0.555% (inactive).

Consider `CN1c2ccc(-c3cccc(F)c3)cc2[C@H]2[C@H](CCN2C(=O)c2cccc(F)c2)[C@H]1CO`, for which the growth activity, negative = inhibition is -1.71% (inactive).

With `CCCNC(=O)Nc1ccc2c(c1)OC[C@H](C)N(CCC(F)(F)F)C[C@H](C)[C@@H](OC)CN(C)C2=O`, the growth activity, negative = inhibition was -16.2% (inactive).

As for `COc1cccc(NC(=O)C[C@@H]2CC[C@H]3[C@@H](COc4ccc(NC(=O)C5CCC5)cc4C(=O)N3C)O2)c1`, the growth activity, negative = inhibition was -1.63% (inactive).

On to `Cc1cccc(-c2ccc(C3[C@@H]4CN(C(=O)Nc5ccc(C(F)(F)F)cc5)C[C@H]3N4)cc2)c1` (stereo partly drawn), for which the growth activity, negative = inhibition was -94.2% (active) and -85.7% (active).

Regarding `CN1C(=O)c2cc(NC(=O)C3CC3)ccc2OC[C@H]2O[C@H](CC(=O)O)CC[C@H]21`, the growth activity, negative = inhibition is 3.37% (inactive).

Turning to `COc1ccc2c3c([nH]c2c1)[C@@H](CO)NCC31CN(S(=O)(=O)c2cccs2)C1`, the growth activity, negative = inhibition was -6.75% (inactive).

On to `CN(C)CC(=O)N[C@@H]1CC[C@H](CC(=O)NCc2ccc(Cl)cc2)O[C@H]1CO`, for which the growth activity, negative = inhibition was 3.53% (inactive).

`CN1C(=O)c2cc(NC(=O)c3cnccn3)ccc2OC[C@H]2O[C@@H](CC(=O)NCC3CCCCC3)CC[C@@H]21`: the growth activity, negative = inhibition is 0.457% (inactive).

Consider `COc1ccc(CN(C)C[C@H]2OCc3cn(nn3)CCCC(=O)N([C@@H](C)CO)C[C@@H]2C)cc1`, for which the growth activity, negative = inhibition was -0.425% (inactive).

As for `CCS(=O)(=O)N1CC(=O)N2[C@H](CO)[C@@H](c3ccc(C#Cc4cccc(F)c4)cc3)[C@@H]2C1`, the growth activity, negative = inhibition is -11.9% (inactive).

As for `CN1CCN(C(=O)C[C@H]2CC[C@H]3[C@@H](COC[C@H](O)CN3CC3CCOCC3)O2)CC1`, the growth activity, negative = inhibition is -4.46% (inactive) and 6.12% (inactive).

Consider `CN(C)CC(=O)N1[C@H](C(=O)NC2CCC2)[C@@H](CO)[C@@H]2Cn3c(ccc(-c4ccc(F)cc4)c3=O)[C@@H]21`, for which the growth activity, negative = inhibition was -0.849% (inactive).

For the compound `COc1cccc(S(=O)(=O)N2[C@@H]3CNC[C@H]2C3c2ccc(-c3ccccc3OC)cc2)c1` (stereo partly drawn), the growth activity, negative = inhibition is 17.5% (inactive) and 1.35% (inactive).

With `O=C(NCC1CC1)[C@@H]1[C@@H](CO)[C@@H]2Cn3c(ccc(-c4ccccc4)c3=O)[C@H]1N2Cc1nccs1`, the growth activity, negative = inhibition was -2.44% (inactive).

Turning to `C[C@H](NC(=O)[C@@H]1[C@@H](CO)[C@@H]2Cn3c(ccc(-c4cccc(F)c4)c3=O)[C@@H]2N1C)c1ccccc1`, the growth activity, negative = inhibition was -2.53% (inactive).

In the case of `N#C[C@@H]1[C@H](c2ccc(-c3cccnc3)cc2)[C@H](CO)N1C(=O)C1CC1`, the growth activity, negative = inhibition was -3.1% (inactive).

On to `Cc1ccc(-c2cnc3c(c2)C(=O)N([C@H](C)CO)C[C@H](C)[C@@H](CN(C)C(=O)c2cccc(F)c2)O3)cc1`, for which the growth activity, negative = inhibition was 0.45% (inactive).

For `COc1ccc2c3c([nH]c2c1)[C@@H](CO)N(C(=O)c1ccccc1)CC31CCN(Cc2cccnc2)CC1`, the growth activity, negative = inhibition was 3.57% (inactive).

For `N#Cc1ccc(-c2ccc(C3[C@H]4CNC[C@@H]3N4S(=O)(=O)c3ccccc3F)cc2)cc1` (stereo partly drawn), the growth activity, negative = inhibition was 29.2% (inactive).

`C[C@@H]1CCCCO[C@@H](CN(C)C(=O)CCC(F)(F)F)[C@H](C)CN([C@@H](C)CO)C(=O)c2cc(NC(=O)CCCN(C)C)ccc2O1`: the growth activity, negative = inhibition was 2.21% (inactive).

Take `COc1ccc(C#Cc2ccc3c(c2)[C@H]2[C@H](CCN2Cc2nccs2)[C@@H](CO)N3)cc1`: the growth activity, negative = inhibition was -3.82% (inactive).

For the compound `O=C(C[C@@H]1CC[C@@H](NC(=O)C2CCOCC2)[C@H](CO)O1)NCC1CC1`, the growth activity, negative = inhibition was 1.16% (inactive).

For the compound `CCO[C@H]1OC(C(=O)N2CCCCCCC2)=C[C@@H](c2ccc(C(F)(F)F)cc2)[C@@H]1CCCO`, the growth activity, negative = inhibition was 9.8% (inactive).
